# Test results from PubChem BioAssay (NCATS).
# The source made the active and inactive calls. No rule for the calls is given here.
# Tested on: HIV-1 nucleocapsid protein NCp7 (binding to TG oligonucleotide)
# Test: HIV Nucleocapsid (AID 346);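 also: potency is for inhibitors that block NC binding and lower polarization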
# Conditions: HIV-1 NC / fluorescein-TGTGTGTG probe, fluorescence polarization
# Outline: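 Fluorescence polarization readout: labelled TG4xF oligo (10 nM) with 100 nM nucleocapsid protein, high-salt (250mM NaCl) Hepes pH 7.5 buffer containing zinc and fresh reducing agents. Compounds added by pin tool; incubation 1 hr, room temperature.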
# Potency is read from the fitted curve at half-maximal effect.
row,Compound,Potency
1,CCNc1ncc2nc(C)c(=O)n(C[C@H]3CCCO3)c2n1,> 20 µM (inactive)
2,O=S(=O)(c1ccccc1)N1CCC2(CC1)CN(Cc1nccs1)C2,> 20 µM (inactive)
3,N#Cc1cccc(NC(=O)N2CCC3(CC2)CCN(C(=O)c2cccc(F)c2)CC3)c1,> 20 µM (inactive)
4,COc1ccc(C(=O)N2CCC[C@@]3(CCN(c4ccncc4)C3)C2)cc1,> 20 µM (inactive)
5,COc1ccc(NC(=O)N2CC3(CCN(C(=O)c4cccc(F)c4)CC3)C2)cc1,> 20 µM (inactive)
6,COc1ccc(CNc2nc(-c3ccccc3OC)nc3ccccc23)c(OC)c1,> 20 µM (inactive)
7,O=C(c1csnn1)N1CCC[C@@]2(CCN(c3ccccn3)C2)C1,> 20 µM (inactive)
8,Cc1cccc(CNc2ncncc2-c2ccc3c(c2)OCO3)c1,> 20 µM (inactive)
9,COCCn1c(=O)c(-c2ccccc2)nc2cnc(OC)nc21,> 20 µM (inactive)
10,COc1ccccc1-c1cncnc1NCCN1CCOCC1,> 20 µM (inactive)
11,COc1ccccc1-c1cc(-n2ccnc2)ncn1,> 20 µM (inactive)
12,O=C(c1ccncc1)N1CCC2(CCCN(c3ccncc3)C2)CC1,> 20 µM (inactive)
13,CN1CCN(c2ncc3nc(-c4cn(C)c5ccccc45)c(=O)n(CCC#N)c3n2)CC1,> 20 µM (inactive)
14,COc1ccc(-n2c(=O)c(-c3ccccc3)nc3cnc(N4CCOCC4)nc32)cc1,> 20 µM (inactive)
15,Cn1c(=O)c(-c2ccc(F)c(F)c2)nc2cncnc21,> 4 µM (inactive)
16,COc1cccc(-c2ccc3ncnc(NCc4cccs4)c3c2)c1,> 20 µM (inactive)
17,CNc1ncnc2ccc(-c3ccccc3CN(C)C)cc12,> 20 µM (inactive)
18,COc1ccc(Oc2ncc3nc(-c4cccc(C#N)c4)c(=O)n(C)c3n2)cc1,> 20 µM (inactive)
19,COc1ccc(C(=O)N2CCC3(CC2)CCN(c2ccncc2)CC3)cc1,> 20 µM (inactive)
20,O=C(Nc1ccccc1)N1CC2(CCN(C(=O)c3ccncc3)CC2)C1,> 20 µM (inactive)

row,Compound,Potency
1,O=C(c1cccc(F)c1)N1CCC[C@@]2(CCN(Cc3nccs3)C2)C1,> 20 µM (inactive)
2,COc1ncc2nc(-c3cccc(C#N)c3)c(=O)n(CCC#N)c2n1,> 20 µM (inactive)
3,COc1cccc(-c2ccc3ncnc(N(C)Cc4ccco4)c3c2)c1,> 20 µM (inactive)
4,COCCNc1nc(-c2ccccc2C(F)(F)F)nc2ccccc12,> 20 µM (inactive)
5,COc1ncc2nc(-c3cc(F)cc(F)c3)c(=O)n(Cc3cccs3)c2n1,> 20 µM (inactive)
6,O=S(=O)(c1ccccc1)N1CCC[C@@]2(CCN(c3cccc(-c4ccccc4)c3)C2)C1,> 20 µM (inactive)
7,CN(Cc1ccco1)c1cc(-c2ccccc2C(F)(F)F)ncn1,> 20 µM (inactive)
8,O=C(c1cccc(F)c1)N1CCC2(CCCN(c3ccccn3)C2)CC1,> 20 µM (inactive)
9,O=c1c(-c2ccccc2)nc2cnc(Oc3ccccc3)nc2n1Cc1cccs1,> 20 µM (inactive)
10,CS(=O)(=O)N1CCC2(CC1)CN(C(=O)Nc1cccc(F)c1)C2,> 20 µM (inactive)
11,O=C(c1cnccn1)N1CCC2(CC1)CCN(c1ccccc1)CC2,> 20 µM (inactive)
12,CN(Cc1ccco1)c1nc(-c2cccc(C#N)c2)nc2ccccc12,> 20 µM (inactive)
13,COc1ccc(-n2c(=O)c(-c3ccccc3)nc3cncnc32)cc1,> 20 µM (inactive)
14,O=c1c(CCc2ccccc2)nc2cnc(Oc3cccc(Cl)c3)nc2n1C[C@H]1CCCO1,> 20 µM (inactive)
15,O=C(c1cccc(F)c1)N1CCC[C@@]2(CCN(c3ncccn3)C2)C1,> 20 µM (inactive)
16,Cn1c(=O)c(-c2cccc(Cl)c2)nc2cncnc21,> 20 µM (inactive)
17,Fc1ccc(Nc2nc(-c3cccnc3)nc3ccccc23)cc1,> 20 µM (inactive)
18,N#Cc1cccc(-c2cncnc2NCCc2cnc[nH]2)c1,> 20 µM (inactive)
19,COCCn1c(=O)c(C)nc2cnc(N3CCOCC3)nc21,> 20 µM (inactive)
20,Cc1ccccc1-c1nc(N2CCN(C)CC2)c2ccccc2n1,> 20 µM (inactive)
